Reference: PubChem BioAssay AID1159580 (chemical genetic matrix, 2015)
Hit rate of the full screen: of about 5,500 compounds, about 2,000 (36%) were called active. Another 18% or so got no clear call; they are omitted. No stated cut-off is given here; in the data, active means normalized growth mostly below about 0.91 (no sharp cut-off); inconclusive means no clear call, values can overlap the other calls; inactive means mostly above about 0.92. This is one part of the list.

Experiment: chemical genetic growth profiling, strain panel (AID 1159580);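 further: tested at 20 µM; growth read once vehicle control cultures reached saturation at 30 °C; 1 = growth at the plate median or of vehicle wells; lower values mean less growth of the strain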
Settings: S. cerevisiae deletion strains, growth OD

Measured: normalized growth

CC(=O)Nc1ccc(S(=O)(=O)Nc2ncccn2)cc1
inactive: locus YAL013W, strain DEP1, active compounds read low 1.01 | locus YBR229C, strain ROT2, active compounds read low 0.992 | locus YCL061C, strain MRC1, active compounds read low 1.02 | locus YDL101C, strain DUN1, active compounds read low 0.995 | locus YDL134C, strain PPH21, active compounds read low 0.997 | locus YDR150W, strain NUM1, active compounds read low 0.921 | locus YEL061C, strain CIN8, active compounds read low 1.01 | locus YGR078C, strain PAC10, active compounds read low 1 | locus YHR030C, strain SLT2, active compounds read low 1.08 | locus YHR087W, strain rtc3, active compounds read low 0.987 | locus YJR043C, strain POL32, active compounds read low 1.01 | locus YJR075W, strain HOC1, active compounds read low 0.994 | locus YLR039C, strain RIC1, active compounds read low 1.02 | locus YLR058C, strain SHM2 (second series), active compounds read low 1.03 | locus YLR085C, strain ARP6, active compounds read low 0.958 | locus YLR262C, strain YPT6, active compounds read low 1.13 | locus YML094W, strain GIM5, active compounds read low 0.981 | locus YMR219W, strain ESC1, active compounds read low 1 | locus YMR263W, strain SAP30, active compounds read low 1 | locus YMR307W, strain GAS1, active compounds read low 0.919 | locus YNL153C, strain GIM3, active compounds read low 1.01 | locus YNL298W, strain CLA4 (second series), active compounds read low 1 | locus YNL322C, strain KRE1, active compounds read low 0.999 | locus YNR030W, strain Alg12, active compounds read low 1.01 | locus YPL055C, strain LGE1, active compounds read low 0.92 | locus YPL241C, strain CIN2, active compounds read low 0.963 | locus YPR135W, strain CTF4, active compounds read low 1.08
